Laboratory results published in PubChem BioAssay AID651742 (Broad Institute, 2012).
The campaign covered roughly 5,600 compounds. About 780 (14%) were called active. Roughly 3% stayed inconclusive and do not appear here. The list is a sample of the results. Unmarked numbers belong to inactive results.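 The calls were made as follows: active = mean signal decrease across replicates above about 35% based on untreated-well scatter, with enough replicates individually passing (limit read from the data); inconclusive = no rule stated though some were filed; inactive = the rest.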

assay: NIH3T3 cell viability loss – cherry-pick, single point, cytotoxicity control for T. cruzi proliferation inhibitor project, confirmation (AID 651742); conditions: NIH/3T3 viability, CellTiter-Glo ATP luminescence, 90 h; at 8.35 µM; active compounds read high;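 also: 0% = median of neutral control wells and 100% = median of positive control wells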

**Q.** Which cytotoxicity (signal decrease) does the source give for CN(C)C(=O)c1ccc(-c2ccc([C@@H]3[C@H](CO)N4CCCCN(S(C)(=O)=O)C[C@@H]34)cc2)cc1 here?
**A.** 5.37%

**Q.** For C/C=C/c1ccc([C@H]2[C@H]3CN(S(=O)(=O)c4ccccc4)CCCCN3[C@H]2CO)cc1, which cytotoxicity (signal decrease) is on record?
**A.** 20.3%

**Q.** For C/C=C/c1ccc([C@H]2[C@@H](CNC(C)C)N(c3nc(CC)cs3)[C@H]2CO)cc1, which cytotoxicity (signal decrease) is on record?
**A.** 7.64%

**Q.** With CN(C)CC#Cc1ccc([C@H]2[C@H]3CN(S(=O)(=O)c4ccccc4F)CCCCN3[C@H]2CO)cc1 as the compound, how does the cytotoxicity (signal decrease) read?
**A.** 20.2%

**Q.** With O=C(c1cccc(F)c1)N1CCCCN2[C@H](CO)[C@H](c3ccc(-c4ccncc4)cc3)[C@H]2C1 as the compound, how does the cytotoxicity (signal decrease) read?
**A.** -11.1%

**Q.** With CC(C)NC(=O)Nc1ccc2c(c1)C(=O)N([C@@H](C)CO)C[C@H](C)[C@H](CN(C)S(=O)(=O)c1ccc(Cl)cc1)OCCCC[C@H](C)O2 as the compound, how does the cytotoxicity (signal decrease) read?
**A.** -22.1%

**Q.** Which cytotoxicity (signal decrease) does the source give for O=C(c1ccc(F)cc1)N1CCCCN2[C@H](C1)[C@@H](c1ccc(C#CC3(O)CCCC3)cc1)[C@@H]2CO here?
**A.** 2.43%

**Q.** For COc1ccc(S(=O)(=O)N2CCCCN3[C@H](CO)[C@@H](c4ccc(C#CC(C)C)cc4)[C@H]3C2)cc1, which cytotoxicity (signal decrease) is on record?
**A.** 27.6%

**Q.** For CN1C(=O)c2cc(NC(=O)c3cnccn3)ccc2OC[C@@H]2O[C@H](CC(=O)N[C@@H]3CCN(Cc4ccccc4)C3)CC[C@@H]21, which cytotoxicity (signal decrease) is on record?
**A.** -18.7%

**Q.** For CN1C(=O)c2cc(NC(=O)Nc3ccccc3F)ccc2OC[C@H]2O[C@H](CC(=O)NCc3ccc(-c4ccccc4)cc3)CC[C@H]21, which cytotoxicity (signal decrease) is on record?
**A.** 8.3%

**Q.** Which cytotoxicity (signal decrease) does the source give for C[C@@H]1CN([C@@H](C)CO)S(=O)(=O)c2ccc(/C=C/c3ccccc3)cc2O[C@H]1CN(C)Cc1ccccc1 here?
**A.** 21.8%

**Q.** Which cytotoxicity (signal decrease) does the source give for CCC(=O)N(C)C[C@@H]1Oc2cc(C#CCN(C)C)ccc2S(=O)(=O)N([C@H](C)CO)C[C@H]1C here?
**A.** -1.94%

**Q.** With C[C@H](CO)N1C[C@H](C)[C@@H](CN(C)Cc2ccc(C(F)(F)F)cc2)OCCCC[C@H](C)Oc2ccc(NC(=O)C3CCCCC3)cc2C1=O as the compound, how does the cytotoxicity (signal decrease) read?
**A.** 27.4%

**Q.** For CCc1cnc(N2[C@H](C#N)[C@H](c3ccc(C4=CCCC4)cc3)[C@@H]2CO)s1, which cytotoxicity (signal decrease) is on record?
**A.** 9.56%

**Q.** For C[C@H](CO)N1C[C@H](C)[C@@H](CN(C)C(=O)Nc2ccnc(N3CCOCC3)c2)OCc2ccccc2-c2ccccc2C1=O, which cytotoxicity (signal decrease) is on record?
**A.** 5.45%

**Q.** Which cytotoxicity (signal decrease) does the source give for C[C@@H]1CN([C@H](C)CO)C(=O)c2cc(NC(=O)Nc3ccc(F)cc3)ccc2O[C@@H](C)CCCCO[C@H]1CN(C)Cc1ccc(Cl)c(Cl)c1 here?
**A.** 40.8% (active)

**Q.** Which cytotoxicity (signal decrease) does the source give for COCC(=O)N(C)C[C@@H]1Oc2ncc(C#Cc3ccccc3OC)cc2C(=O)N([C@@H](C)CO)C[C@H]1C here?
**A.** 1.95%

**Q.** Which cytotoxicity (signal decrease) does the source give for C[C@@H]1CN([C@@H](C)CO)C(=O)c2cc(NC(=O)C3CCCCC3)ccc2O[C@@H](C)CCCCO[C@H]1CN(C)Cc1ccncc1 here?
**A.** 2.54%

**Q.** Which cytotoxicity (signal decrease) does the source give for Cc1ccccc1S(=O)(=O)N1CC[C@H]2[C@H](CO)Nc3ccc(-c4cccc(F)c4)cc3[C@H]21 here?
**A.** 52.4% (active)

**Q.** Which cytotoxicity (signal decrease) does the source give for CC(C)C#Cc1ccc([C@H]2[C@H](CO)N3CCCCN(C(=O)NC(C)C)C[C@@H]23)cc1 here?
**A.** 13.1%

**Q.** Which cytotoxicity (signal decrease) does the source give for C[C@H]1CN([C@@H](C)CO)C(=O)c2cc(C#CC3CCCCC3)cnc2O[C@H]1CN(C)S(=O)(=O)c1ccccc1 here?
**A.** 4.57%

**Q.** For C[C@H]1CCCCO[C@H](CN(C)S(=O)(=O)c2ccc(Cl)cc2)[C@@H](C)CN([C@@H](C)CO)C(=O)c2cc(NC(=O)Nc3ccc4c(c3)OCO4)ccc2O1, which cytotoxicity (signal decrease) is on record?
**A.** 6.45%

**Q.** Which cytotoxicity (signal decrease) does the source give for CCCN(C)C[C@H]1Oc2cc(C#CC3CCCC3)ccc2S(=O)(=O)N([C@H](C)CO)C[C@@H]1C here?
**A.** 26.3%

**Q.** For C[C@@H]1CN([C@H](C)CO)C(=O)c2cc(C#CC3CCCCC3)cnc2O[C@@H]1CN(C)C(=O)NC1CCCC1, which cytotoxicity (signal decrease) is on record?
**A.** 26.3%

**Q.** With C[C@@H]1CN([C@@H](C)CO)S(=O)(=O)c2ccc(C#Cc3ccc(F)cc3)cc2O[C@H]1CN(C)S(C)(=O)=O as the compound, how does the cytotoxicity (signal decrease) read?
**A.** 25.6%

**Q.** For C[C@H](CO)N1C[C@H](C)[C@@H](CN(C)S(=O)(=O)c2ccccc2F)Oc2ncc(C#Cc3ccccc3F)cc2C1=O, which cytotoxicity (signal decrease) is on record?
**A.** 48% (active)

**Q.** With COc1ccc(NC(=O)Nc2ccc3c(c2)C(=O)N([C@H](C)CO)C[C@@H](C)[C@H](CN(C)Cc2ccc(Cl)c(Cl)c2)OCCCC[C@@H](C)O3)cc1 as the compound, how does the cytotoxicity (signal decrease) read?
**A.** -14.8%

**Q.** For C[C@@H]1CN([C@H](C)CO)C(=O)c2cc(NS(=O)(=O)c3cccs3)ccc2O[C@@H](C)CCCCO[C@@H]1CN(C)S(=O)(=O)c1ccc(Cl)cc1, which cytotoxicity (signal decrease) is on record?
**A.** -7.98%

**Q.** With CC(C)CC#Cc1ccc2c(c1)O[C@H](CN(C)C(=O)C1CC1)[C@@H](C)CN([C@@H](C)CO)S2(=O)=O as the compound, how does the cytotoxicity (signal decrease) read?
**A.** 22.1%

**Q.** With O=C(C[C@H]1CC[C@@H]2[C@H](COC[C@H](O)CN2Cc2ccc(Oc3ccccc3)cc2)O1)N1CCN(c2ccccc2)CC1 as the compound, how does the cytotoxicity (signal decrease) read?
**A.** -0.257%
